From ChEMBL document CHEMBL1961873, “Compounds: GSK PKIS; Assays: Nanosyn kinase panel” (2012)

What was measured:
[1] = molecular target: Protein kinase C gamma type (Homo sapiens) (UniProt P05129); conditions: at 1 µM;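 further: each value is an averaged percent inhibition of the enzyme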
[2] = molecular target: T1, Protein kinase C iota type (Homo sapiens) (UniProt P41743); conditions: at 0.1 µM
T1 sequence (whole entry): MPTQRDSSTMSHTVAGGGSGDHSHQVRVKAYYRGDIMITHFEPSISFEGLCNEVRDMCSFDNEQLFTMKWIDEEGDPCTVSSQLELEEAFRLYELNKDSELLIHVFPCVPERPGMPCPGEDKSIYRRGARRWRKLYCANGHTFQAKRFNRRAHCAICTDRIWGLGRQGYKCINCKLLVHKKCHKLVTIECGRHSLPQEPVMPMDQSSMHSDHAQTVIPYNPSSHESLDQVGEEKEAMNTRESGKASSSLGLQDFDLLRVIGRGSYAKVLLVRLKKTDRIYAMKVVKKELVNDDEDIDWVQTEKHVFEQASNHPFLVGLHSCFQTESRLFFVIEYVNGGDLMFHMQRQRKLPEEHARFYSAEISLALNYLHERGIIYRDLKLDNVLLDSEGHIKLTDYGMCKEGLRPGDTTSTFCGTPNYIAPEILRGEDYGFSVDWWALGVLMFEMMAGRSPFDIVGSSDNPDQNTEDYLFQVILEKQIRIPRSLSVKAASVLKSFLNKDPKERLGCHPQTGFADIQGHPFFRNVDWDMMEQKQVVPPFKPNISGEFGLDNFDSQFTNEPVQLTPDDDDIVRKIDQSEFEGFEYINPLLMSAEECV

[3] = molecular target: T1, Protein kinase C iota type (Homo sapiens); conditions: at 1 µM
[4] = molecular target: Protein kinase C theta type (Homo sapiens) (UniProt Q04759); conditions: at 0.1 µM
[5] = molecular target: Protein kinase C theta type (Homo sapiens) (UniProt Q04759); conditions: at 1 µM
[6] = molecular target: Protein kinase C beta type (Homo sapiens) (UniProt P05771); conditions: at 0.1 µM
[7] = molecular target: Protein kinase C beta type (Homo sapiens) (UniProt P05771); conditions: at 1 µM
[8] = molecular target: T2, Serine/threonine-protein kinase D1 (Homo sapiens) (UniProt Q15139); conditions: at 0.1 µM
T2 sequence (whole entry): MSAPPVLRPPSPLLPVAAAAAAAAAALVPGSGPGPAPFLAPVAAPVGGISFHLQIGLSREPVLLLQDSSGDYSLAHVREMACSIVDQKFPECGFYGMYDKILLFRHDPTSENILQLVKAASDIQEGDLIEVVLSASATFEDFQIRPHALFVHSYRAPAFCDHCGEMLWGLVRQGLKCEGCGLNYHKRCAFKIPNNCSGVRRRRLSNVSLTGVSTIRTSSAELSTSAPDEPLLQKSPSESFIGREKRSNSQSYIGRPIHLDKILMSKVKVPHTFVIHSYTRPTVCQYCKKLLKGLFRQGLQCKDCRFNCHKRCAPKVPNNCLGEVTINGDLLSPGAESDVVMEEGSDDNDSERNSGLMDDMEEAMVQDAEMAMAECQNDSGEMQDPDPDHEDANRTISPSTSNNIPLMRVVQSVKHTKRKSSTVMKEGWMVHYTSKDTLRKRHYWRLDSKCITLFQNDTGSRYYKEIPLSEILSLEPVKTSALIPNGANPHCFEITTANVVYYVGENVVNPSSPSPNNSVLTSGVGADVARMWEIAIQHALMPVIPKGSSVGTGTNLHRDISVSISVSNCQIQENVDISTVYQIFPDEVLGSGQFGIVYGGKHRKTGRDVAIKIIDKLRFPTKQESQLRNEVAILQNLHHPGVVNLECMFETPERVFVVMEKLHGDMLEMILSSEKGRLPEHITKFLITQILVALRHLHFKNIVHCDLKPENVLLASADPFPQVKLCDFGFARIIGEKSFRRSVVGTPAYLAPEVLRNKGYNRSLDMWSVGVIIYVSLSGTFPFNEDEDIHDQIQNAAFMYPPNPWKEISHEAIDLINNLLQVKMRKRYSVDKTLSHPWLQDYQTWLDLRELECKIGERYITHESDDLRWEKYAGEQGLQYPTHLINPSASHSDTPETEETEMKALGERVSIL

[9] = molecular target: T2, Serine/threonine-protein kinase D1 (Homo sapiens); conditions: at 1 µM
[10] = molecular target: T3, Serine/threonine-protein kinase D2 (Homo sapiens) (UniProt Q9BZL6); conditions: at 0.1 µM
T3 sequence (whole entry): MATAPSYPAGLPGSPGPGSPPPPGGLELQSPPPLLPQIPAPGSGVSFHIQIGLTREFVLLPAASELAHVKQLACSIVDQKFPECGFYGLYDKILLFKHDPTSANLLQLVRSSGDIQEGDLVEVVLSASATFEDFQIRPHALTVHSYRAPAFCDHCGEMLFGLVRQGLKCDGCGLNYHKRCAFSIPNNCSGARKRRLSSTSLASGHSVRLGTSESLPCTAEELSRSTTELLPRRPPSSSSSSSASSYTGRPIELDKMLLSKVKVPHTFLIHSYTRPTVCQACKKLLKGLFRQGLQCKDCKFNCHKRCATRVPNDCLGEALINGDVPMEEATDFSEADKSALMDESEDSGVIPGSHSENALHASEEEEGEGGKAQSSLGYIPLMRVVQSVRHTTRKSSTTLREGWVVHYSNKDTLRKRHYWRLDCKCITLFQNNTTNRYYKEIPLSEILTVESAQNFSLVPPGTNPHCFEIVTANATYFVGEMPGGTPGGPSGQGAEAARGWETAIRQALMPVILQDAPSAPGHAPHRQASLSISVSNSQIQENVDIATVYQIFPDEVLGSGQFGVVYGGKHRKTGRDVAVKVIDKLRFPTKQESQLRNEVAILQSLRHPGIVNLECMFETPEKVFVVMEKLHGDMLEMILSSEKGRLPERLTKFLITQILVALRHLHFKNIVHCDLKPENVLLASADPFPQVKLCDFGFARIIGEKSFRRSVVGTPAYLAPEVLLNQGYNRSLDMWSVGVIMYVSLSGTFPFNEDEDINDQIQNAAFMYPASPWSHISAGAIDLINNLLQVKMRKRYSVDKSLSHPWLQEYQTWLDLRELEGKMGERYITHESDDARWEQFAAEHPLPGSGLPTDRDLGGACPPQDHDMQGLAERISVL

[11] = molecular target: T3, Serine/threonine-protein kinase D2 (Homo sapiens); conditions: at 1 µM
[12] = molecular target: T4, Serine/threonine-protein kinase D3 (Homo sapiens) (UniProt O94806); conditions: at 0.1 µM
T4 sequence (whole entry): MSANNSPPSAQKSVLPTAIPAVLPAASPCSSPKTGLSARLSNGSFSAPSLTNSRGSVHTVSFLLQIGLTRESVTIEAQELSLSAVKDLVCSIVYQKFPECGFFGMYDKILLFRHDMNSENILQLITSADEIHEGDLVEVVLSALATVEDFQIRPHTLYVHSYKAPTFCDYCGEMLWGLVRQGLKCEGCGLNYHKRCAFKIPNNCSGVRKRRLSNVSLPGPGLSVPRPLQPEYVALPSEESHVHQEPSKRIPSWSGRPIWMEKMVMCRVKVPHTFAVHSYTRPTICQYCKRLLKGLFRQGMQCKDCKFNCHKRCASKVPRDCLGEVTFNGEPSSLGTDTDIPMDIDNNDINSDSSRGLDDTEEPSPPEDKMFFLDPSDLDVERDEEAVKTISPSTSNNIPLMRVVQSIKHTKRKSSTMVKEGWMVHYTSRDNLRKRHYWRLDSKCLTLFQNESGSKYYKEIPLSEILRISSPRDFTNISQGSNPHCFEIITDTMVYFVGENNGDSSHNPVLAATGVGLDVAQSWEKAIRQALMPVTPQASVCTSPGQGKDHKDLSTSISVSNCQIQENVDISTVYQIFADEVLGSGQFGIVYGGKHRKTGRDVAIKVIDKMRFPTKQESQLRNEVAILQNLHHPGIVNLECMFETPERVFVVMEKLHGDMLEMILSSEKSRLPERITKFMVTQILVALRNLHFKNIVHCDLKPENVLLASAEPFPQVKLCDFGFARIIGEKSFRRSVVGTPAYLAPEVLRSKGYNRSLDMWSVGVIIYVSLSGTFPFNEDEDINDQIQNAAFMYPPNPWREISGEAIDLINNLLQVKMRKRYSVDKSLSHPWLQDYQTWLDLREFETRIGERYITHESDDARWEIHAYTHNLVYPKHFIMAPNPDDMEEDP

[13] = molecular target: T4, Serine/threonine-protein kinase D3 (Homo sapiens); conditions: at 1 µM
[14] = molecular target: T5, cGMP-dependent protein kinase 1 (Homo sapiens) (UniProt Q13976); conditions: at 0.1 µM
T5 sequence (whole entry): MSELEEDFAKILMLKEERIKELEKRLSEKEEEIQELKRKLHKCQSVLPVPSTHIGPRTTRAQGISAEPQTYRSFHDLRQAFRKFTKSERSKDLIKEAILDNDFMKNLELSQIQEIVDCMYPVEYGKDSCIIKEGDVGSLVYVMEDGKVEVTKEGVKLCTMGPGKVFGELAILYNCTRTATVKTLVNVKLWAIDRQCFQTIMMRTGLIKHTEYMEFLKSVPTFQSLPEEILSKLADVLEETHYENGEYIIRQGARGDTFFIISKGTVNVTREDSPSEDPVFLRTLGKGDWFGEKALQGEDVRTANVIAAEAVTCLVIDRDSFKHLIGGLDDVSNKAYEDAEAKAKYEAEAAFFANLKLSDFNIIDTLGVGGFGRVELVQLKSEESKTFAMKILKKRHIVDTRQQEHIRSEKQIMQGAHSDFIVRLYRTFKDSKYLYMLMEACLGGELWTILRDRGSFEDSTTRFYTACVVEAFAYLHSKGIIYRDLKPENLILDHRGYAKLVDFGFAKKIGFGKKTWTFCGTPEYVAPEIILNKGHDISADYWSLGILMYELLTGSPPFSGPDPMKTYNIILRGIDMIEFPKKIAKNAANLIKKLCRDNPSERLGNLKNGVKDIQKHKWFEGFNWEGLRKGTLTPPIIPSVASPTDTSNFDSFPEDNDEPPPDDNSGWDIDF

[15] = molecular target: T5, cGMP-dependent protein kinase 1 (Homo sapiens); conditions: at 1 µM
[16] = molecular target: T6, cGMP-dependent protein kinase 2 (Homo sapiens) (UniProt Q13237); conditions: at 0.1 µM
T6 sequence (whole entry): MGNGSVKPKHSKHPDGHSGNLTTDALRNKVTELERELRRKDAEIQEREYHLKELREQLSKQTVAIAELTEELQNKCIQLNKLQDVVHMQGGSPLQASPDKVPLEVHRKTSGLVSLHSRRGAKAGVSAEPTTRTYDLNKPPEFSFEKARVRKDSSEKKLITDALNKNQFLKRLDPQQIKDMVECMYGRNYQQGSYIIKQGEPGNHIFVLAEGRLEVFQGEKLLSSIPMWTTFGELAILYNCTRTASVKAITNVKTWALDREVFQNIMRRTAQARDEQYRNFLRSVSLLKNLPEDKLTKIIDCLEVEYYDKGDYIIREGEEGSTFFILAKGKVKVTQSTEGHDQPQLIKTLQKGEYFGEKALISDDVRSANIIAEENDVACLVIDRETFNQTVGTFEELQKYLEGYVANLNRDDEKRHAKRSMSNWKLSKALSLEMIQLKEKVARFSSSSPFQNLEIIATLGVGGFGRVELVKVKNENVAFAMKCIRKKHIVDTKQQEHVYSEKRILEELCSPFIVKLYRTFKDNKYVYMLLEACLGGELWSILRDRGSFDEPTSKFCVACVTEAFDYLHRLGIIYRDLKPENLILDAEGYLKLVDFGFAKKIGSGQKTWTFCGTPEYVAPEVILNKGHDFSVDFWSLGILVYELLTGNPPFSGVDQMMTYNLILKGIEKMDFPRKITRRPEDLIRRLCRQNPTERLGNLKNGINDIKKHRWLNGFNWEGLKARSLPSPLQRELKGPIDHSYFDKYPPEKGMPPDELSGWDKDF

[17] = molecular target: T6, cGMP-dependent protein kinase 2 (Homo sapiens); conditions: at 1 µM
[18] = molecular target: T7, cAMP-dependent protein kinase catalytic subunit PRKX (Homo sapiens) (UniProt P51817); conditions: at 0.1 µM
T7 sequence (whole entry): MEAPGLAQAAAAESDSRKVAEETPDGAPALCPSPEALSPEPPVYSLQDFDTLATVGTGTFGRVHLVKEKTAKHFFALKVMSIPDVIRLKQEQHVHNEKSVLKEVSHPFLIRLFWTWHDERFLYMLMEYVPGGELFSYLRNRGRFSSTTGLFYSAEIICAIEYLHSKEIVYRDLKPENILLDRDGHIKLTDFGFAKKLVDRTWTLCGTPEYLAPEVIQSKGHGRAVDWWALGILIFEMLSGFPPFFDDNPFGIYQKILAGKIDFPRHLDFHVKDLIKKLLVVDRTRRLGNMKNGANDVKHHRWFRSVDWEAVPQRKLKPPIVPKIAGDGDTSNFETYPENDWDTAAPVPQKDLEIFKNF

[19] = molecular target: T7, cAMP-dependent protein kinase catalytic subunit PRKX (Homo sapiens); conditions: at 1 µM
[20] = molecular target: Rho-associated protein kinase 1 (Homo sapiens) (UniProt Q13464); conditions: at 0.1 µM;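 further: values are mean percent inhibition of ROCK1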
Rho-associated protein kinase 1 (Homo sapiens), sequence (Q13464 2-1354 limits assumed): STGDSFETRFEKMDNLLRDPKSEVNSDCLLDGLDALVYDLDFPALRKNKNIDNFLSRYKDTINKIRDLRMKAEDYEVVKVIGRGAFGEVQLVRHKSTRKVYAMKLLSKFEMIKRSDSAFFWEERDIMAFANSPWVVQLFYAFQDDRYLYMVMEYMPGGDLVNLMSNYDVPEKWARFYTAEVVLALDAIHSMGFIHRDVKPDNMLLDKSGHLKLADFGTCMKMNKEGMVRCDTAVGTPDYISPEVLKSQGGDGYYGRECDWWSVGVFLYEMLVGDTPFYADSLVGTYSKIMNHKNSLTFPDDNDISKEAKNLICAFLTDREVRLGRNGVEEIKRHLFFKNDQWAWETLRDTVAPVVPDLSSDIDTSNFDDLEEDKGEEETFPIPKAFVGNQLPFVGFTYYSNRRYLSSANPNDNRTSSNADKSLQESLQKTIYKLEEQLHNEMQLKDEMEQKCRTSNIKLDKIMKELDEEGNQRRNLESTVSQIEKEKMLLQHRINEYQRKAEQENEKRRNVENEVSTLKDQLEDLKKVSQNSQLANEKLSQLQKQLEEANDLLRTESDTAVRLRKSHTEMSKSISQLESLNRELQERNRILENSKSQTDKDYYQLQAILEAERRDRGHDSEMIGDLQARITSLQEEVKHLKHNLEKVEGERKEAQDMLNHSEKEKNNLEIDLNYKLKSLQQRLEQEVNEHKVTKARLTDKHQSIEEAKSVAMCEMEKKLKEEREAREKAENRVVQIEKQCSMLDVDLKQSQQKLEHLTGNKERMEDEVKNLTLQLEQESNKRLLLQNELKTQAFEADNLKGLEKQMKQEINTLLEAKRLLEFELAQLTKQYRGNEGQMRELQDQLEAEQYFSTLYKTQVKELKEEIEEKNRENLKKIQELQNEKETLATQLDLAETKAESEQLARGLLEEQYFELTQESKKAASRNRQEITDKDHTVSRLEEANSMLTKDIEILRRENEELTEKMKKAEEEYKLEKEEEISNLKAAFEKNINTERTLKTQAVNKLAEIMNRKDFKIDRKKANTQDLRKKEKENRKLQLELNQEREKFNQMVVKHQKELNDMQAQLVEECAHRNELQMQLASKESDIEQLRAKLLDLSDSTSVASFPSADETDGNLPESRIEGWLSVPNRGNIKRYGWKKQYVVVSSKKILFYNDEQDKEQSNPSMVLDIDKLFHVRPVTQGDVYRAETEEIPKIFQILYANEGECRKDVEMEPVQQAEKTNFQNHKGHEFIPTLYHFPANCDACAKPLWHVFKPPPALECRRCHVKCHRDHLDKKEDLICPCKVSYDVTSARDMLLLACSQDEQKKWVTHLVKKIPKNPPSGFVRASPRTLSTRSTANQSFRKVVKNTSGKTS

Protein kinase C beta type (Homo sapiens), sequence (P05771 2-671 limits assumed): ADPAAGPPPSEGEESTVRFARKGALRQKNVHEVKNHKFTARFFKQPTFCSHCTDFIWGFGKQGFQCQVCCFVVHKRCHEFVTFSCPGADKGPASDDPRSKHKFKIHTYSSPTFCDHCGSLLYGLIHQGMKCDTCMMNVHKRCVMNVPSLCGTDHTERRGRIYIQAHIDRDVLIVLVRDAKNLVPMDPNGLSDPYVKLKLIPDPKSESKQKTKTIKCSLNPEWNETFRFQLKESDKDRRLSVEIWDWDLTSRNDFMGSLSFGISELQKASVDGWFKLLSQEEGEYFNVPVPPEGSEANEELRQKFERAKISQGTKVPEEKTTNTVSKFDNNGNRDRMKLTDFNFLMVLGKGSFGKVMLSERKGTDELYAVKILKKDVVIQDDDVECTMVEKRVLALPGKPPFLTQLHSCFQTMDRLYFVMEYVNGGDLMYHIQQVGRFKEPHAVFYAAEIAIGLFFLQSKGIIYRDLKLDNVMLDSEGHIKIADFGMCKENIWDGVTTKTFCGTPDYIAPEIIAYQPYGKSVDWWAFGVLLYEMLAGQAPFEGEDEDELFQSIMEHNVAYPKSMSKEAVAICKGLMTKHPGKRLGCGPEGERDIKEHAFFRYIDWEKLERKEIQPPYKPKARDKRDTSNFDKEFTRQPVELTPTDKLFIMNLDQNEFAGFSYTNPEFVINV
Protein kinase C theta type (Homo sapiens), sequence (Q04759 whole entry, looked up): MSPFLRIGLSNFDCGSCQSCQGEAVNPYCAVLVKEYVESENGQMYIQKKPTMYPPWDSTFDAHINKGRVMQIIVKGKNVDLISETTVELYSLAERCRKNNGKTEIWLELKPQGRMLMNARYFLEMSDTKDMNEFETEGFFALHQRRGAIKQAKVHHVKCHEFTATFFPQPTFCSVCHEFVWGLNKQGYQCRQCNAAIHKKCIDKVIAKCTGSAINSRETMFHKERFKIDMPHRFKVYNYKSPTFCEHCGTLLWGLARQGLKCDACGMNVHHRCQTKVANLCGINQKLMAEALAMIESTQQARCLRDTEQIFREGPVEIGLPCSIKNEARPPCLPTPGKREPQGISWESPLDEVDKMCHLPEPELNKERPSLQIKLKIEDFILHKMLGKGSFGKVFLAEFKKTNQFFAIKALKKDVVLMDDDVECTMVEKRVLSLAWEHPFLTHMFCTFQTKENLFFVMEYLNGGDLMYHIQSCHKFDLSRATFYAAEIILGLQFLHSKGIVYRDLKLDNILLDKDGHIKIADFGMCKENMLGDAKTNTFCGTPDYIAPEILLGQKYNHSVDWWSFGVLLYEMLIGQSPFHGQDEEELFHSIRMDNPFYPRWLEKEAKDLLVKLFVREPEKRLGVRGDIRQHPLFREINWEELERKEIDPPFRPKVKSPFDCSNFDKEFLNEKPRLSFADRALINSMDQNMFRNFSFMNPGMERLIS

Compound	inhibition [1] [%]	inhibition [2] [%]	inhibition [3] [%]	inhibition [4] [%]	inhibition [5] [%]	inhibition [6] [%]	inhibition [7] [%]	inhibition [8] [%]	inhibition [9] [%]	inhibition [10] [%]	inhibition [11] [%]	inhibition [12] [%]	inhibition [13] [%]	inhibition [14] [%]	inhibition [15] [%]	inhibition [16] [%]	inhibition [17] [%]	inhibition [18] [%]	inhibition [19] [%]	inhibition [20] [%]
CCn1c(-c2nonc2N)nc2ccncc21	4.26	0.76	1.92	-0.28	0	-0.19	0.57	1.02	3.26	1.34	3.25	0.84	2.17	0.57	3.36	2.12	8.39	0.91	-1.6	1.94
CCCN1CCC(Oc2cc(Nc3nc(Nc4cccc(F)c4C(N)=O)c4cc[nH]c4n3)c(OC)cc2Cl)CC1	14.8	1.04	1.06	1.35	7.05	1.2	4.52	0.11	7.94	-0.33	8.74	0.21	17.1	1.4	3.67	0.8	3.46	7.71	7.12	0.94
COc1cc2ncn(-c3cc(OCc4ccccc4Cl)c(C(N)=O)s3)c2cc1OC	2.36	1.15	0.82	-0.26	0.66	0.93	0.76	0.01	0.57	-0.54	1.64	0.33	0.33	1.08	3.55	0.53	1.84	-0.05	-3.1	-0.3
